Data from PubChem BioAssay.
Several values for one entry are separate records, joined by “and”; a condition that tells them apart may be missing. Equal entries are not always repeated. Inconclusive results are not listed. Activity calls are given as the source filed them. Unless noted, no cut-off is given here; in the data, nearly all actives have AC50 up to about 26 µM.

Tests used:
[1] = growth inhibition of DIPG glioma cells, dose response, cell-based, SU-DIPG-XVII, MIPE5.0, CellTiter-Glo, qHTS (AID 1347060); details: SU-DIPG-XVII viability, CellTiter-Glo ATP luminescence;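 for AC50: cells exposed to compound for 48 hours before viability readout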
[2] = growth inhibition of DIPG glioma cells, dose response, cell-based, SU-DIPG-XIII, MIPE5.0, CellTiter-Glo, qHTS (AID 1347064; cut-off not given, nearly all actives have AC50 up to about 23 µM;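 for AC50: cells exposed to compound for 48 hours before the viability read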); details: SU-DIPG-XIII viability, CellTiter-Glo ATP luminescence
[3] = viability loss in pontine glioma line – cell-based, SU-DIPG-XXV, MIPE5.0, CellTiter-Glo, qHTS, dose response (AID 1347065); details: CellTiter-Glo ATP luminescence;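 note: cells exposed to compound for 48 hours before ATP readout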
[4] = JHH-DIPG-1 glioma cell viability, MIPE5.0 library, CellTiter-Glo luminescence, qHTS (AID 1347067); details: JHH-DIPG-1 glioma viability, CellTiter-Glo ATP luminescence;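 note: cells exposed to compound for 48 hours before readout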
[5] = SU-DIPG-XXV glioma cell viability, MIPE5.0 library, qHTS (AID 1347068; cut-off not given, nearly all actives have IC50 up to about 30 µM;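 for IC50: cells exposed to compound for 48 hours before viability readout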)
[6] = SU-DIPG-VI glioma cell viability, MIPE4.0 library, CellTiter-Glo luminescence, qHTS (AID 1347066; cut-off not given, nearly all actives have AC50 up to about 30 µM;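 note: cells exposed to compound for 48 hours before readout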); details: CellTiter-Glo ATP luminescence
[7] = polyglutamine-triggered caspase-3 activation inhibitors, cell-based (AID 1583); details: polyglutamine-induced caspase-3 activation, cell assay; stronger effect = higher value;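 tested at 10 µM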
[8] = circadian clock period modulators, cell-based, LOPAC library, luminescence reporter (AID 2774; call rule not given here;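 note: values are relative to mean of DMSO wells on each plate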); details: circadian reporter cells, at 7 µM, actives lie on both sides
[9] = test system: Hepatitis C virus NS3 helicase; test: HCV NS3 helicase inhibitors, primary screen, biochemical, fluorescence polarization, LOPAC1280 library (AID 687035; in the data active = inhibition above about 37%); details: Purified HCV NS3 helicase, Cy5-dT15 ssDNA binding fluorescence polarization; stronger effect = higher value; concentration not given here
[10] = Cy5 fluorescence quenching or enhancement artefacts, artefact control for HCV NS3 helicase inhibitor project, biochemical, LOPAC1280 (AID 687037; call rule not given here); details: Cy5-DNA-NS3h complex fluorescence interference counterscreen
[11] = test system: Aerobactin synthetase IucA (Klebsiella pneumoniae); test: IucA aerobactin synthetase inhibitors, biochemical, Tocris library, absorbance (AID 1345561; call rule not given here;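 note: 100% = enzyme without compound and 0% = no enzyme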); details: purified IucA enzyme assay, absorbance (OD) read-out; stronger effect = lower value;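 tested at 8 µM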
[12] = phospholipid biosynthesis inhibitors in animal cells, primary screen, cell-based, LOPAC library, screen 4 (AID 1347384; call rule not given here); details: phospholipid biosynthesis inhibition screen, at 10 µM
[13] = CRL2098 osteosarcoma cell growth inhibition, synergistic combos for chromothripsis tumors, BGB or cisplatin IC20 combos (AID 1671454; in the data active = inhibition above about 80%;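 note: cells exposed for 96 h before readout; 0% = vehicle DMSO and 100% = killing by high DMSO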); details: CRL2098 osteosarcoma cells, drug combinations, stronger effect = higher value
[14] = HD-MB03 medulloblastoma cell growth inhibition, synergistic combos for chromothripsis tumors, BGB or cisplatin IC20 combos (AID 1671455; in the data active = inhibition above about 83%;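 note: 0% = vehicle DMSO and 100% = high DMSO as cytotoxic control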); details: HD-MB03 medulloblastoma cells, stronger effect = higher value
[15] = UWB1.289 ovarian carcinoma cell growth inhibition, synergistic combos for chromothripsis tumors, BGB or cisplatin combos (AID 1671456; in the data active = inhibition above about 80%;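 note: cells exposed to compound for four days; 0% = vehicle DMSO and 100% = killing by high DMSO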); details: UWB1.289 ovarian carcinoma cells, stronger effect = higher value
[16] = LFS_MB_2R medulloblastoma cell growth inhibition, synergistic combos for chromothripsis tumors, cisplatin combos (AID 1671457; in the data active = inhibition above about 80%;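 note: cells exposed to compound for four days before readout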); details: LFS_MB_2R medulloblastoma cells, stronger effect = higher value
[17] = UWB1.289_BRCA1 ovarian cancer growth, cell-based, BGB or cisplatin combinations (AID 1671459; in the data active = inhibition above about 80%); details: UWB1.289 BRCA1 ovarian carcinoma, drug combinations, stronger effect = higher value
[18] = human astrocyte viability loss, single and combined drugs, cytotoxicity control for chromothriptic childhood tumor combination screen, cell-based, BGB or cisplatin IC20 combos (AID 1671460; in the data active = inhibition above about 80%;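 note: cells exposed to compounds for 96 hours before viability readout; 0% = vehicle and 100% = killing control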); details: Human astrocytes, drug combinations, stronger effect = higher value
[19] = target: ATP-dependent translocase ABCB1 (Homo sapiens) (UniProt P08183); test: MDR1 (ABCB1) efflux transporter inhibition, cell-based (AID 377; in the data active = fluorescence slope change above about 50%); details: MDR1-expressing cells, fluorescent substrate accumulation slope; stronger effect = higher value; concentration not given here
Chain of ATP-dependent translocase ABCB1 (Homo sapiens) (P08183 whole entry, looked up): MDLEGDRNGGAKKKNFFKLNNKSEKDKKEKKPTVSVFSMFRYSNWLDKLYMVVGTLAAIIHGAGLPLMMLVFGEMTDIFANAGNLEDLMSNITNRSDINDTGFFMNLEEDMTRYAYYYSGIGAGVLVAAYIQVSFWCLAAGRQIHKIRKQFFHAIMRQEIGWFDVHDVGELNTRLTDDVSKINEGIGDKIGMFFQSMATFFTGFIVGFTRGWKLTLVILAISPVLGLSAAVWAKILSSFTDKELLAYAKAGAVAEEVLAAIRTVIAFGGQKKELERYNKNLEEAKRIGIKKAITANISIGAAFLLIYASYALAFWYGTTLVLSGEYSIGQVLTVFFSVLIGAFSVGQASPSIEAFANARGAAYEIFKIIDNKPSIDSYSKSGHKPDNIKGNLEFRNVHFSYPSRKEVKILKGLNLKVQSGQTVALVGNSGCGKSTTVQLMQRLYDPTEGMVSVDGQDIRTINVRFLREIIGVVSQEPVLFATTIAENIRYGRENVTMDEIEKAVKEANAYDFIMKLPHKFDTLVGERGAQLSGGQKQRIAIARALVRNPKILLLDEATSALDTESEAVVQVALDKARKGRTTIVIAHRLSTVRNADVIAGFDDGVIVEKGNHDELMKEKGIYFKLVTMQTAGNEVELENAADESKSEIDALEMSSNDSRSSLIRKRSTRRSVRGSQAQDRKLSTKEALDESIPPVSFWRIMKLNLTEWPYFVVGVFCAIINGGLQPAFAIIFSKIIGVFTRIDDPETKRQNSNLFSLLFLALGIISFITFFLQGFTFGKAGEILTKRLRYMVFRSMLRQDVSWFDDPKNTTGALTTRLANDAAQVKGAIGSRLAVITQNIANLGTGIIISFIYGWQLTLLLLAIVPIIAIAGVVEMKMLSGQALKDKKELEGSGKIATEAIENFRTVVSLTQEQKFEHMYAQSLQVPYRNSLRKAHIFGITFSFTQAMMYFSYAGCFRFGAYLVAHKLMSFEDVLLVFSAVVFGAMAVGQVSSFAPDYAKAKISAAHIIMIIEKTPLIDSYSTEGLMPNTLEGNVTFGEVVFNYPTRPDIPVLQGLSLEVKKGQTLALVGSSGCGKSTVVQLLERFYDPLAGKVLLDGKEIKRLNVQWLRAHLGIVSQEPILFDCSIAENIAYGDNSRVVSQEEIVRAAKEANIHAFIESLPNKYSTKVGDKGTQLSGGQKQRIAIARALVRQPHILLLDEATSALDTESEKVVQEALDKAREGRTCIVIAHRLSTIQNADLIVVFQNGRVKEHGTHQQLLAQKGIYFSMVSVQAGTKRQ

Question: What does the source list for `COc1cc([C@@H]2c3cc4c(cc3[C@H](O)[C@H]3COC(=O)[C@@H]23)OCO4)cc(OC)c1OC`?
Answer: AC50 [1]: 525 nM (active); AC50 [2]: 2630 nM (active); AC50 [3]: 742 nM (active); AC50 [4]: 1050 nM (active); IC50 [5]: 934 nM (active)

Question: For `CCC[C@@H]1C[C@@H](C(=O)N[C@@H]([C@H]2O[C@H](SC)[C@H](O)[C@@H](O)[C@H]2O)[C@H](C)Cl)N(C)C1`, which outcome [1] is on record?
Answer: inactive

Question: What about the outcome [2] of the same compound?
Answer: inactive

Question: What about the outcome [3] of the same compound?
Answer: inactive

Question: And the outcome [4]?
Answer: inactive

Question: And the outcome [5]?
Answer: inactive

Question: Which results are given for `COc1ccc(-c2cc(=O)c3c(O)cc(O[C@@H]4O[C@H](CO[C@@H]5O[C@@H](C)[C@H](O)[C@@H](O)[C@H]5O)[C@@H](O)[C@H](O)[C@H]4O)cc3o2)cc1O`?
Answer: outcome [1]: inactive; outcome [2]: inactive; outcome [3]: inactive; outcome [6]: inactive; outcome [4]: inactive; outcome [5]: inactive

Question: With `C[C@@H]1[C@H](O)[C@@H](C)/C=C/C=C/C=C/C=C/C=C/C=C/C=C/[C@H](O[C@@H]2O[C@H](C)[C@@H](O)[C@H](N)[C@@H]2O)C[C@@H]2O[C@](O)(C[C@@H](O)C[C@@H](O)[C@H](O)CC[C@@H](O)C[C@@H](O)CC(=O)O[C@H]1C)C[C@H](O)[C@H]2C(=O)O` as the compound, how does the outcome [1] read?
Answer: inactive

Question: What about the outcome [6] of the same compound?
Answer: inactive

Question: What about the outcome [4] of the same compound?
Answer: inactive

Question: And the outcome [5]?
Answer: inactive

Question: Which outcome [1] does the source give for `COc1ccc([C@@H]2CC(=O)c3c(O)cc(O[C@@H]4O[C@H](CO[C@@H]5O[C@@H](C)[C@H](O)[C@@H](O)[C@H]5O)[C@@H](O)[C@H](O)[C@H]4O)cc3O2)cc1O` here?
Answer: inactive

Question: And the outcome [2]?
Answer: inactive

Question: What about the outcome [3] of the same compound?
Answer: inactive

Question: And the outcome [6]?
Answer: inactive

Question: What about the outcome [4] of the same compound?
Answer: inactive

Question: And the outcome [5]?
Answer: inactive

Question: For `CCCn1c(=O)c2[nH]c(C3CCCC3)nc2n(CCC)c1=O`, which inhibition [7] is on record?
Answer: 8.56%

Question: What about the period change [8] of the same compound?
Answer: -0.025 h (inactive)

Question: What about the inhibition [9] of the same compound?
Answer: 0% (inactive)

Question: And the fluorescence ratio (interference) [10]?
Answer: 1 (inactive)

Question: What about the remaining activity [11] of the same compound?
Answer: 119% (inactive)

Question: And the outcome [12]?
Answer: inactive

Question: Which outcome [1] does the source give for `CCC(=O)NCC[C@@H]1CCc2ccc3c(c21)CCO3` here?
Answer: inactive

Question: And the outcome [2]?
Answer: inactive

Question: What about the outcome [3] of the same compound?
Answer: inactive

Question: And the outcome [6]?
Answer: inactive

Question: And the outcome [4]?
Answer: inactive

Question: And the outcome [5]?
Answer: inactive

Question: For `O=C1c2c(O)cccc2[C@H]([C@@H]2O[C@H](CO)[C@@H](O)[C@H](O)[C@H]2O)c2cc(CO)cc(O)c21`, which outcome [6] is on record?
Answer: inactive

Question: With `COc1cc2c(c(OC)c1OC)-c1ccc(OC)c(=O)cc1C(NC(C)=O)CC2` (stereo not given) as the compound, how does the remaining activity [11] read?
Answer: 109% (inactive)

Question: With `C=C1C(=O)O[C@H]2[C@H]1CC/C(C)=C/CC[C@@]1(C)O[C@@H]21` as the compound, how does the remaining activity [11] read?
Answer: 83.6% (inactive)

Question: What does the source list for `COc1cc(NS(C)(=O)=O)ccc1Nc1c2ccccc2nc2ccccc12`?
Answer: period change [8]: -0.215 h (inactive); inhibition [9]: -8% (inactive); fluorescence ratio (interference) [10]: 0.9 (inactive); AC50 [1]: 934 nM (active); AC50 [3]: 11800 nM (active); AC50 [4]: 16600 nM (active); outcome [12]: inactive; inhibition ([13]; at 0.5 µM): 3.39% (inactive) and -17.2% (inactive); inhibition ([13]; measured here: combination with BGB at IC20, at 0.5 µM): 5.83% and -2.6%; inhibition ([13]; measured here: combination with cisplatin at IC20, at 0.5 µM): 6.88% and -21.3%; inhibition ([14]; at 0.5 µM): 89.9% (active) and 92.8% (active); inhibition ([14]; measured here: combo with BGB at IC20, at 0.5 µM): 85.2% and 89.8%; inhibition ([14]; measured here: combo with cisplatin at IC20, at 0.5 µM): 93.1% and 93.7%; inhibition ([15]; at 0.5 µM): 34.8% (inactive) and 27.8% (inactive); inhibition ([15]; measured here: inhibition with BGB combination, at 0.05 µM): -10.9% and -18.9%; inhibition ([15]; measured here: inhibition with cisplatin combination, at 0.05 µM): 5.17% and -0.785%; inhibition ([16]; at 0.5 µM): -7.33% (inactive) and -4.82% (inactive); inhibition ([16]; measured here: combination with cisplatin, at 0.5 µM): -3.1% and -25.3%; inhibition ([16]; measured here: combination with cisplatin, at 5 µM): 21% and 20.3%; inhibition ([17]; BGB combination, concentration series, at 5 µM): 79.6% and 77.5%; inhibition ([17]; at 0.5 µM): 31% (inactive) and 27.1% (inactive); inhibition ([17]; cisplatin combination, concentration series, at 5 µM): 109% and 107%; inhibition ([18]; at 0.5 µM): 47.7% (inactive) and 54% (inactive); inhibition ([18]; measured here: combo with BGB IC20, at 0.5 µM): 46.6% and 56.1%; inhibition ([18]; measured here: combo with cisplatin IC20, at 0.5 µM): 26.6% and 33.1%

Question: Which period change [8] does the source give for `O=C(O)C1=CCCNC1` here?
Answer: 0.125 h (inactive)

Question: And the inhibition [9]?
Answer: -3% (inactive)

Question: And the fluorescence ratio (interference) [10]?
Answer: 1 (inactive)

Question: What about the remaining activity [11] of the same compound?
Answer: 107% (inactive)

Question: And the outcome [12]?
Answer: inactive

Question: For `CC(C)(O)CC[C@@H](O)[C@](C)(O)[C@H]1CC[C@@]2(O)C3=CC(=O)[C@@H]4C[C@@H](O)[C@@H](O)C[C@]4(C)[C@H]3CC[C@]12C`, which outcome [1] is on record?
Answer: inactive

Question: What about the outcome [2] of the same compound?
Answer: inactive

Question: And the outcome [3]?
Answer: inactive

Question: What about the outcome [6] of the same compound?
Answer: inactive

Question: And the outcome [4]?
Answer: inactive

Question: And the outcome [5]?
Answer: inactive

Question: Which results are given for `CC(C)C[C@H]1C(=O)N2CCC[C@H]2[C@]2(O)O[C@](NC(=O)[C@@H]3C=C4c5cccc6[nH]c(Br)c(c56)C[C@H]4N(C)C3)(C(C)C)C(=O)N12`?
Answer: fluorescence slope change [19]: 115% (active); period change [8]: 0.365 h (inactive); inhibition [9]: 2% (inactive); fluorescence ratio (interference) [10]: 0.9 (inactive); remaining activity [11]: 93.8% (inactive); outcome [12]: inactive

Question: With `O=C(O)c1c2ccccc2cc2ccccc12` as the compound, how does the inhibition [7] read?
Answer: -6.04%

Question: And the remaining activity [11]?
Answer: 101% (inactive)
